# PMK inhibit: blocks S. pneumoniae phosphomevalonate kinase; purified PMK, PK/LDH-coupled NADH absorbance 340 nm; inhibition, % at 10 µM; hit rate 0.49% among 65,000; AID 539;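 active means top-ranked compounds by inhibition in the single 10 µM screen, taking a fixed number of the strongest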
# A340 absorber: compound absorbs light at 340 nm. 65,000 tested, under 10 active. compound absorbance at 340 nm, fold over control. fold change at 10 µM. AID 708;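 active means at 10 µM dose, initial 340 nm absorbance at least 2 fold that of control wells; inactive means change under 2 fold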;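 further: initial absorbance extrapolated from kinetic A340 decline of NADH oxidation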
# NADH enzymes: blocks coupling enzymes of NAD/NADH assays | IC50, µM (series often up to 10 µM) | hit rate 0.02% among 65,000 | coupled PK/LDH NADH assays, four targets | AID 774;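 active means single-dose screening hits from any of four coupled enzyme assays that gave an IC50 when retested across doses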;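 further: the DPM-DC format reads NADH fluorescence rather than 340 nm absorbance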
# Autofluor 339: intrinsic fluorescence of library compounds, ex339/em460 – biochemical, MLSMR library, data from DPM-DC assay, artefact control, profiling panel; compound autofluorescence, ex339/em460 nm, NADH buffer; active compounds read high; 1 = no-compound wells, NADH background; hit rate 5.5% among 65,000; fluorescence fold increase at 10 µM;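 active means at 10 µM, mean starting fluorescence two-fold or more over control wells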;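 further: signal is the first read of a kinetic run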
# Spn DPM-DC inh: S. pneumoniae DPM-DC inhibition. purified DPM-DC, PK/LDH coupled NADH fluorescence. calls only at 10 µM. hit rate 0.49% among 65,000;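 active means the 320 compounds with the highest percent inhibition in the single-dose primary screen, excluding strongly autofluorescent ones, cut at about 32% in these data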;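 further: kinetic rate of NADH fluorescence loss reporting ADP formed by the decarboxylase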
# MK inhibit: S. pneumoniae mevalonate kinase inhibition | hit rate 0.48% among 65,000 | inhibition, % at 10 µM | purified MK, PK/LDH-coupled NADH absorbance 340 nm;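 active means ranked among the strongest by inhibition in the single 10 µM screen, a fixed top-ranked set picked for dose follow-up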
# Hits are given with their value; n = inactive; x = no result shown; + = active, no number; [ ] = another dose, or the depositor's remark. A selection: hits, their analogues and other compounds. The true share with any hit is near 6.8%.
SMILES,PMK inhibit,A340 absorber,NADH enzymes,Autofluor 339,Spn DPM-DC inh,MK inhibit
CCOC(=O)c1cc2c(=O)n3cccc(C)c3nc2n(CCCOC)c1=NC(=O)c1cccnc1,29,n,14µM[fluoresces],2.3,x,n
O=c1oc2ccccc2cc1-c1nc2ccccc2o1,n,n,n,2.11,x,n
COC(=O)c1cn(-c2ccccc2)nc1C(=O)OC,19.0,n,n,n,n,n
Cc1csc(NC(=O)C(Cc2ccccc2)n2cccc2)n1 (centres undefined),n,n,n,n,n,n
O=c1[nH]c(-c2ccccc2O)nc2c1CCCC2,n,n,n,3.33,n,n
COc1nc(-c2ccc(Cl)cc2)ccc1-c1noc(-c2ccco2)n1,n,n,n,n,n,n
Cc1ccc(-c2nnc(N3CCN(C(=O)CN4CCOCC4)CC3)c3ccccc23)cc1,n,n,n,n,n,n
Cc1cc(C)n2cc(CSc3nc4cc(Cl)ccc4o3)nc2n1,n,n,n,2.08,n,n
CN1CCN(Cc2c(O)c(Cl)cc3c(-c4ccccc4)cc(=O)oc23)CC1,n,n,n,n,n,n
CC(=O)Oc1cc2oc(=O)cc(C)c2cc1OC(C)=O,n,n,n,2.2,x,n
CC(C)Cc1nc(N2CCCCC2)c(C#N)c2c1CCC2,n,n,n,n,n,n
O=C(Nc1sccc1C(=O)NCc1ccco1)c1cccnc1,n,n,n,n,n,n
COC(=O)C1=C(C)Nc2ncnn2C1c1ccc(OCc2ccccc2)cc1 (centres undefined),n,n,n,n,n,n
c1ccc(-c2nn3c(-c4ccncc4)nnc3s2)nc1,n,n,n,n,n,n
COc1ccc2c(c1)cc1n2CCN=C1N,n,n,n,2.82,n,n
CCOc1c(Br)cc(C2NS(=O)(=O)N=C3CCCCCN32)cc1OC (centres undefined),n,n,n,n,n,n
O=c1[nH]c(-c2cccnc2)nc2ccccc12,n,n,n,n,n,n
COc1ccc(NC(=O)c2ccc3c(c2)C(=O)N(Cc2cccnc2)C3=O)c(OC)c1,n,n,n,n,n,n
COc1ccccc1N1C(=O)c2ccccc2NC1c1ccncc1 (centres undefined),n,n,n,2.1,x,n
COC(=O)c1c(C)[nH]c(C(=O)CN2CCOCC2)c1C,n,n,n,n,n,n
O=c1[nH]c2ccccc2nc1C(F)(F)C(F)F,n,n,n,2.1,x,n
Cc1c(C(=O)NCCCN2CCCC2=O)oc2ccccc12,n,n,n,n,n,n
CCN(CC)S(=O)(=O)c1ccc2c(c1)nc(SCn1nnc3ccccc3c1=O)n2CC,n,n,n,n,n,n
O=C(Nn1c(C2CC2)nc2ccccc2c1=O)c1ccco1,55,n,n,n,n,n
O=C(COc1ccc(Cl)cc1)Nc1ccc2oc(-c3ccncc3)nc2c1,n,n,n,4.79,x,n
SMILES,PMK inhibit,A340 absorber,NADH enzymes,Autofluor 339,Spn DPM-DC inh,MK inhibit
COC(=O)c1cc2nc(-c3ccccc3)cc(C)n2n1,n,n,n,3.6,x,n
CCOC(=O)C(C)Sc1ccc2nnc(-c3ccc(F)cc3)n2n1 (centres undefined),n,n,n,2.1,n,n
COc1ccc2[nH]c(=O)c(CN(CCO)S(=O)(=O)c3ccc4c(c3)OCCO4)cc2c1,n,n,n,2.1,n,n
CCN(CC)C(=O)C1CCCN(Cc2ccc(N(C)C)cc2)C1 (centres undefined),n,n,n,n,n,50
CCOC(=O)N1CCN(C(=O)COc2ccc3c(c2)C(=O)CC2(CCN(C(C)=O)CC2)O3)CC1,n,n,n,5,x,n
N#Cc1nc(-c2ccco2)oc1N1CCOCC1,n,n,n,3.9,x,n
CCOC(=O)C1CCN(C(=O)Nc2ccc3nc(-c4ccco4)c(-c4ccco4)nc3c2)CC1,n,n,n,n,n,n
COCCNC(=O)c1cc2cc(Br)cc(OC)c2oc1=O,n,n,n,n,n,n
CNc1oc(-c2ccccc2)nc1C#N,n,n,n,2.1,x,n
O=C(c1ccc2c3c(cccc13)CC2)N1CCN(c2ncccn2)CC1,n,n,n,n,n,n
CN1C(=O)c2ccccc2N(C)C1c1ccc2c(c1)OCO2 (centres undefined),n,n,n,3.87,x,n
Cc1ccccc1Cc1c(C)nc2c(C(=O)NCc3ccco3)cnn2c1C,n,n,n,3.29,n,n
CCOC(=O)c1cc(C(=O)OCC)c2cc(Br)ccc2n1,n,n,n,n,n,n
N#Cc1c(N)oc(-c2ccco2)c1-c1ccco1,n,n,n,2.11,x,n
CCCC(=O)Nc1ccc2c(c1)C(=O)N(CCC(=O)O)C2=O,n,n,n,3.77,x,n
CCOC(=O)c1nc(-c2ccccc2)oc1N(C)C,n,n,n,4.9,x,n
Cc1c(C(=O)NC2CCCc3ccccc32)oc2ccc(S(=O)(=O)N3CCOCC3)cc12 (centres undefined),n,n,n,n,n,n
CC(=O)C(Sc1nc(-c2ccc(F)cc2)nc2c1c(=O)n(C)c(=O)n2C)C(C)=O,n,n,n,n,n,n
Cc1ccc(S(=O)(=O)c2c(N)n(CC3CCOC3)c3nc4ccccc4nc23)cc1 (centres undefined),n,n,n,2.1,x,n
O=C(CCn1c(=S)[nH]c2ccccc2c1=O)N1CCOCC1,n,n,n,n,n,n

# Assay outcomes: PubChem, SRMLSC
